Assay results: article PMC4336329 (PLoS ONE, 2015)
About 14,000 (4.5%) of roughly 310,000 compounds showed an effect of 50% or more. Effects have a minus sign here. The entries come from a sample that favours strong results as a whole.

Molecular target: human ether-à-go-go-related gene (hERG) potassium channel (human, UniProt Q12809)
Assay: primary screen, population patch clamp on CHO cells stably expressing hERG; higher = less effect of the substance
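Note: peak tail current of the secondary pulse compared with the same well before compound.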

Chain of human ether-à-go-go-related gene (hERG) potassium channel (Q12809 whole entry, looked up): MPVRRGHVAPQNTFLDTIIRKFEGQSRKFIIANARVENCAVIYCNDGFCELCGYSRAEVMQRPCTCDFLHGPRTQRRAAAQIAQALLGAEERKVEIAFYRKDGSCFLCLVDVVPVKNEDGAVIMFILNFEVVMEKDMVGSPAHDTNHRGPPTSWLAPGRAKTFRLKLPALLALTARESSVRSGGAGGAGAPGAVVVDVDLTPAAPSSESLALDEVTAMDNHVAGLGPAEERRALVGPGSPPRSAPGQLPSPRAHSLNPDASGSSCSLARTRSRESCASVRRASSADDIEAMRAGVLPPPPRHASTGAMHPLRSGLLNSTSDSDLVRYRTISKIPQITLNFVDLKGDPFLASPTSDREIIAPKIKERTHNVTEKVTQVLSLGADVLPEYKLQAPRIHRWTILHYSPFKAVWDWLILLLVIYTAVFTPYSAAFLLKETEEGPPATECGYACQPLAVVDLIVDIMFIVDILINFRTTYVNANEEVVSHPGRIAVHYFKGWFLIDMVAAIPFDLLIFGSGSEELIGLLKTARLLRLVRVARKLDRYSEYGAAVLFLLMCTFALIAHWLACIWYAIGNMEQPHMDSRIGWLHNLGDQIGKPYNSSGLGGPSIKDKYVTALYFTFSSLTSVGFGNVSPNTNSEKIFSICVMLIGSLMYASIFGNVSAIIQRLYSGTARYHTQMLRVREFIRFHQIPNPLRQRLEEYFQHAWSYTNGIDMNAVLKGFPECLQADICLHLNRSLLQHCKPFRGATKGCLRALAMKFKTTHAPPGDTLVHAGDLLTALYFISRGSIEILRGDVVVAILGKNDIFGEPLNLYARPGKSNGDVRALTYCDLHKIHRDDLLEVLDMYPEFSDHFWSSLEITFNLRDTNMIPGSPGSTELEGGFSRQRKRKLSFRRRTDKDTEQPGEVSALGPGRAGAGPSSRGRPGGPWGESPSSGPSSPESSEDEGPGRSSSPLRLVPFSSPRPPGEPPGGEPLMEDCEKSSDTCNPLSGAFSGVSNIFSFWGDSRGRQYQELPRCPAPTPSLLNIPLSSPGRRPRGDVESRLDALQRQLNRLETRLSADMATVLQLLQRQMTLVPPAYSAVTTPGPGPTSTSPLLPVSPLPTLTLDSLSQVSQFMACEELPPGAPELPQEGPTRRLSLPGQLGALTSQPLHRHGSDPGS

In order of rising “hERG current change (%, negative = inhibition) at 10uM” value:
1. CCOc1ccc(CN2CCN(Cc3nc(C(C)C)cs3)CC2CCO)cc1 (stereo not shown)  -82.2%
2. COc1cccc(CN2CCN(Cc3nc(C(C)C)cs3)CC2CCO)c1 (stereo not shown)  -73.7%
3. O=C(CN1CCN(Cc2ccc(Cl)cc2)CC1)N/N=C/c1cccc(F)c1  -69.2%
4. O=C(CN1CCN(Cc2ccc(Cl)cc2)CC1)N/N=C/c1ccccc1F  -68.7%
5. Cc1ccc(CN2CCN(Cc3nc(C(C)C)cs3)CC2CCO)cc1 (stereo not shown)  -68.5%
6. Cc1ccc(CN2CCN(CC(=O)N/N=C/c3ccccc3F)CC2)cc1  -66.4%
7. O=C(COCC(=O)N/N=C/c1ccccc1F)N/N=C/c1ccccc1F  -54.8%
8. O=C(CN1CCN(Cc2ccc(Cl)cc2)CC1)N/N=C/c1c[nH]c2ccccc12  -52.9%
9. CN(CCO)c1cc(NCCCN2CCC(Cc3ccccc3)CC2)c2nonc2c1[N+](=O)[O-]  -38%
10. Cc1ccc(CN2CCN(CC(=O)N/N=C/c3c[nH]c4ccccc34)CC2)cc1  -36.3%
11. O=C(CN1CCCCCCC1)N/N=C/c1ccccc1F  -35.6%
12. CC(C)c1csc(CN2CCN(Cc3ccc(F)cc3)C(CCO)C2)n1 (stereo not shown)  -35.3%
13. O=C(CN1CCN(Cc2ccccc2)CC1)N/N=C/c1ccccc1F  -29.3%
14. COC(=O)c1ccc(NC(=O)c2ccc3c(c2)C(=O)N(Cc2cccnc2)C3=O)cc1  -23.2%
15. Cc1ccc2oc(=O)c3cc(C(=O)NCCN4CCN(C)CC4)sc3c2c1  -18.2%
16. COC(=O)c1ccc(C)c(NC(=O)C2CC(=O)N(C3CCCC(C)C3C)C2)c1 (stereo not shown)  -11.5%
17. c1ccc(-n2nnnc2-c2cnc(-c3cccnc3)nc2-c2cccs2)cc1  -10.6%
18. O=C(CCNC(=O)c1ccccc1Cl)Nc1cc(S(=O)(=O)N2CCOCC2)ccc1N1CCCC1  -8.58%
19. O=C(OCC(=O)N1CCCCC1)c1c[nH]c2ccccc12  -7.04%
20. COc1ccc(-c2nc3ccccc3n2Cc2ccc(C)cc2)cc1  -6.29%
21. CCOC(=O)COn1c(=O)c(-c2ccc(Cl)cc2)[n+]([O-])c2ccccc21  -4.24%
22. CC1C(c2ccccc2)C(C#N)(C#N)C2(C#N)C(=O)NC1(N)C2C (stereo not shown)  -3.25%
23. COc1cccc(CN2CCN(Cc3c(C)nn(C(C)C)c3C)CC2CCO)c1 (stereo not shown)  -2.68%
24. CC1CCc2nn(CC(=O)Nc3ccc(F)cc3F)cc2C1 (stereo not shown)  -2.61%
25. O=C1CN(C(=O)CSc2nnc(Nc3ccccc3)s2)c2ccccc2N1  0.255%
26. C=CCN(C(=O)CCC(=O)O)C1CC(=O)N(c2ccc(OCCC)cc2)C1=O (stereo not shown)  0.711%
27. CCCCCCn1c(O)c(C(C)=NC)c(=O)[nH]c1=O  1.56%
28. CN1C(=O)C(C)(C)c2cc(S(=O)(=O)N3CCCC(C(=O)NCc4ccccc4Cl)C3)ccc21 (stereo not shown)  2.18%
29. O=C(CSc1nncn1-c1ccccc1)Nc1ccc(N2CCOCC2)cc1  3%
30. COc1ccccc1-c1c(C)nn2c(-c3ccccc3)cc(C)nc12  3.05%
31. COc1ccccc1/C=N/NC(=O)COCC(=O)N/N=C/c1ccccc1OC  3.56%
32. O=C(CN1CCN(c2ccccc2)CC1)N/N=C/c1cccc(F)c1  4.27%
33. COc1ccc(NC(=S)NCc2ccc3c(c2)cc(C)n3C)cc1  5.5%
34. Cc1ccc(S(=O)(=O)NC(CC(=O)O)c2ccccc2)c(C)c1 (stereo not shown)  5.52%
35. CN(C)S(=O)(=O)c1ccc(NC(=O)N2CCN(c3cccc(C(F)(F)F)c3)CC2)cc1  7.83%
36. COc1ccccc1C(=O)NCCC(=O)N(C)CC(=O)Nc1ccc(C)cc1  7.91%
37. Cc1nn(-c2ccccc2)c(C)c1/C=C/C(=O)OCC(=O)Nc1ccc(S(N)(=O)=O)cc1  13.1%
38. CCCC(=O)Nc1ccc(C(=O)NCc2ccccn2)cc1  14.2%
39. Cc1ccsc1C(=O)OCC(=O)NCCNC(=O)COC(=O)c1sccc1C  15.7%
40. CN1CCN(CC(=O)N/N=C\c2c[nH]c3ccccc23)CC1  16.2%
41. O=C(CC(=O)Nc1ccc(Cl)cc1)N/N=C\c1cccc(F)c1  16.6%
42. O=C(CO)N/N=C/c1ccccc1F  19.1%
43. Cc1ccc(S(=O)(=O)N(Cc2cccc(F)c2)C(=O)N2CCN(C)CC2)cc1  33.1%
